HttQ103 aggreg = inhibitors of mutant huntingtin aggregate formation in PC12 cells. PC12 HttQ103-GFP aggregates, Acumen cytometry, 40 h. Potency, µM (doses to about 46.1 µM), hits mostly inhibitors. 1.1% of 220,000 active; further: nearly all actives have a fitted effect of over 60% in size
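Aggregate formation scored by laser-scanning cytometer (488 excitation, 500–530 emission) in lysed PC12 cells expressing Q103-GFP after 100 nM tebufenozide induction; library tested in dose series, with ATPLite reagent added in the multiplex.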
HPGD block = HPGD (human) dehydrogenase inhibition; P15428; purified HPGD, NADH fluorescence kinetic, PGE2 substrate; Potency, µM, usual class: inhibitors; 4.3% of 150,000 active; active means well fitted inhibition curve with a large enough effect, not every such curve was filed as active; inconclusive means small, poorly fitted or top-dose-only effect, or another doubt; inactive means no such curve, though single readings can be large or run the other way
Target sequence (P15428 whole entry, looked up): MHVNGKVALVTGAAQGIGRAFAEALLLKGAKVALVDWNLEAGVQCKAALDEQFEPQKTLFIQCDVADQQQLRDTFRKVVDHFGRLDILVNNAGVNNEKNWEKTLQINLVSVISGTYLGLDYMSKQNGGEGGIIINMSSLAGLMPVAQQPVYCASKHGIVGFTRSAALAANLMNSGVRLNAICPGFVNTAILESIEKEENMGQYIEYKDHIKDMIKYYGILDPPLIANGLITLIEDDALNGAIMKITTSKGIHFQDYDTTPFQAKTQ
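NADH formation kinetics: reaction with 30 uM PGE2 and 1 mM NAD+ (final), 20 nM enzyme, Tris-HCl pH 8 with Tween 20, after 15 min compound preincubation at room temperature. Fluorescence change, last versus first of five reads.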
ALDH1A1 block = blocks purified human ALDH1A1 activity; 7.3% of 220,000 active; Purified ALDH1A1, NADH fluorescence, propionaldehyde substrate; Potency, µM (titrated, usually from 75.3 µM), hits mostly inhibitors; AID 1030; P00352; active means well fitted inhibition curve with a large enough effect, not every such curve was filed as active; inconclusive means small, poorly fitted or top-dose-only effect, or another doubt; inactive means no such curve, though single readings can be large or run the other way
PNC assembly inh = perinucleolar compartment assembly inhibition. PC3M PTB-GFP, PNC prevalence imaging, 16 h; stronger effect = lower value. activity change (PNC), negative = inhibition, % at 10 µM. 3.1% of 140,000 active;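 active means readout at or below -70, meaning at least 70% loss of cells showing the perinucleolar compartment, a nuclear body marking cancer cells; inconclusive means readout between -30 and a set limit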
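Compounds are pinned in duplicate onto adhered PC3M cells stably expressing GFP-tagged PTB and incubated 16 h at 37 C. Cells are then fixed, nuclei stained with Hoechst, and PNC-positive cells counted.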
HTT ATP protect = cytoprotection in Huntington HTT-Q103 PC12 cell model; AID 1471; 0.14% of 230,000 active; PC12 HTT-Q103 induced, cytoprotection, ATP luminescence, 40 h; Potency, µM (highest dose often 56.4 µM), hits mostly activators; further: nearly all actives have a fitted effect of over 45% in size
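PC12 cells stably carrying ecdysone-inducible Htt exon 1 (Q103)–GFP were induced with 100 nM tebufenozide (final) alongside library compounds in a dose series. Cytoprotection was scored as retained ATP by ATPlite luminescence.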
CBFb-RUNX1 inh = CBF-beta/RUNX1 interaction disruption; AlphaScreen CBFb-His/RUNX1-biotin binding, biochemical; Potency, µM (series often up to 59.8 µM), usual class: inhibitors; AID 1477; 230,000 tested, under 10 active
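Inhibition was taken as any reduction in AlphaScreen signal from the CBF-beta–RUNX1 pair (His and biotin tags, 30 nM each), measured after compound (15 min) and bead (90 min) incubations at room temperature.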
Numbers stand for hits; [ ] = another dose, or the depositor's remark. Shown are actives, neighbours in structure and some others; about 11% of the full set was active somewhere. Unless noted, the call rests on the fitted dose curve; in most records, active means well fitted curve in the direction sought with a large enough effect; inconclusive means small, poorly fitted or top-dose-only effect, or another doubt; inactive means no such curve, though single readings can be large; an effect the other way counts as inactive or inconclusive.

How did COc1cc(OC)cc(C(=O)NC(=S)Nc2ccc(Cl)c(C(=O)O)c2)c1 do in these assays?
HttQ103 aggreg: inactive; HPGD block: inactive; ALDH1A1 block: inactive; PNC assembly inh: inactive; HTT ATP protect: inactive; CBFb-RUNX1 inh: inactive

Results for Cc1ccc(-n2c(NN)nc3ccccc3c2=O)c(C)c1 ?
HttQ103 aggreg: inactive; HPGD block: inactive; ALDH1A1 block: inactive; PNC assembly inh: inconclusive; CBFb-RUNX1 inh: inactive

How did O=C(CSC1=NC(=O)C(Cc2ccccc2)C(=O)N1)Nc1ncc(Br)cc1Br (configuration not stated) do in these assays?
HttQ103 aggreg: inactive; ALDH1A1 block: 40µM; HTT ATP protect: inactive; CBFb-RUNX1 inh: inactive

What do the screens show for `COC(=O)Nc1nc(-c2ccccc2)c(C(=O)c2ccc(Cl)cc2)s1`?
HttQ103 aggreg: inactive; HPGD block: inactive; ALDH1A1 block: inactive; PNC assembly inh: -102.1; HTT ATP protect: inactive[10 µM]; CBFb-RUNX1 inh: inactive

Results for COc1ccc(CCNC(=O)c2ccc(CNS(=O)(=O)c3ccccc3)cc2)cc1OC ?
HttQ103 aggreg: inactive; HPGD block: inactive; ALDH1A1 block: 2.51µM; PNC assembly inh: inactive; HTT ATP protect: inactive[10 µM]; CBFb-RUNX1 inh: inactive

Results for O=S(=O)(NC1=NCCCCC1)c1ccc2sc(NS(=O)(=O)c3ccc4ccccc4c3)nc2c1 ?
HttQ103 aggreg: inactive[9.22 µM]; HTT ATP protect: inactive[10 µM]; CBFb-RUNX1 inh: inactive

Results for COC(=O)c1cc(=O)n(Cc2ccccc2)c(=NCc2ccccc2)s1 ?
HttQ103 aggreg: inactive; ALDH1A1 block: inactive; HTT ATP protect: inactive; CBFb-RUNX1 inh: inactive

How did CC(C)(C)c1ccc(O)c(CN(Cc2cc(C(C)(C)C)ccc2O)c2ccccc2)c1 do in these assays?
HPGD block: inactive; ALDH1A1 block: inactive[13.5 µM]; HTT ATP protect: inactive[10 µM]

Results for O=C(NNC(=S)NCc1ccco1)c1cccs1 ?
HttQ103 aggreg: inconclusive; ALDH1A1 block: inconclusive; PNC assembly inh: inactive; HTT ATP protect: inactive[10 µM]; CBFb-RUNX1 inh: inactive

What do the screens show for `O=C(CN1CCN(Cc2ccccc2Cl)C1=O)NC1CCCCCC1`?
HttQ103 aggreg: inactive[9.22 µM]; HPGD block: inactive; ALDH1A1 block: inactive; PNC assembly inh: inactive; HTT ATP protect: inactive; CBFb-RUNX1 inh: inactive

What do the screens show for `CCN(C(=O)CSc1nnc2c3ccccc3n(CC)c2n1)C1CCS(=O)(=O)C1` (configuration not stated)?
HttQ103 aggreg: inactive; HPGD block: inactive; ALDH1A1 block: inactive; PNC assembly inh: inactive; HTT ATP protect: inactive[10 µM]; CBFb-RUNX1 inh: inactive

How did CC(NC(=O)Cn1nc(C(=O)O)c2ccccc2c1=O)c1ccccc1 (configuration not stated) do in these assays?
HttQ103 aggreg: inactive; HPGD block: inactive; ALDH1A1 block: inactive; PNC assembly inh: inconclusive; HTT ATP protect: inactive[10 µM]; CBFb-RUNX1 inh: inactive

How did O=C(C1CCCN(Cc2ccccc2)C1)N1CCCCC1 (configuration not stated) do in these assays?
HttQ103 aggreg: inactive; HPGD block: 28µM; ALDH1A1 block: 20µM; PNC assembly inh: inactive; HTT ATP protect: inactive; CBFb-RUNX1 inh: inactive

What do the screens show for `Cc1ccccc1-c1cc(-c2ccccc2O)on1`?
HttQ103 aggreg: inactive; HPGD block: 14µM; ALDH1A1 block: inactive; PNC assembly inh: inactive; HTT ATP protect: inactive; CBFb-RUNX1 inh: inactive

Results for Cc1c(C(=O)N(C)C2CCCCC2)sc2nc3ccc(N)cc3n12 ?
HPGD block: 8.9µM; ALDH1A1 block: inconclusive; HTT ATP protect: inactive; CBFb-RUNX1 inh: inactive

Results for O=C(/C=C\NCC(=O)c1ccccc1)c1ccc2ccccc2c1 ?
HttQ103 aggreg: inactive; ALDH1A1 block: 4.5µM; PNC assembly inh: inconclusive; HTT ATP protect: inactive[10 µM]; CBFb-RUNX1 inh: inactive

How did CNC(=O)C1CC(=O)N/C(=N/N=C(\C)c2cccs2)S1 (configuration not stated) do in these assays?
HttQ103 aggreg: inactive; HPGD block: inactive; ALDH1A1 block: inactive; PNC assembly inh: inactive; HTT ATP protect: inactive; CBFb-RUNX1 inh: inactive

How did COc1cccc(N2CC(C(=O)Oc3ccc4ccccc4c3)CC2=O)c1 (configuration not stated) do in these assays?
HttQ103 aggreg: inactive[9.22 µM]; HPGD block: inactive; ALDH1A1 block: inactive; PNC assembly inh: inactive; HTT ATP protect: inactive; CBFb-RUNX1 inh: inactive

What do the screens show for `COC(=O)c1c(-c2ccc(F)cc2)csc1NC(=O)C1CCCO1` (configuration not stated)?
HttQ103 aggreg: inconclusive; ALDH1A1 block: 20µM; HTT ATP protect: inactive; CBFb-RUNX1 inh: inactive

Results for O=S1(=O)C[C@@H](O)[C@@H](Nc2ccc(Cl)cc2)C1 ?
HttQ103 aggreg: inactive; HPGD block: inactive; ALDH1A1 block: 11µM; PNC assembly inh: inconclusive; HTT ATP protect: inactive; CBFb-RUNX1 inh: inactive
